From PubChem BioAssay AID1850 (Southern Research Specialized Biocontainment Screening …, 2009)
In all, about 310,000 compounds went through this assay and about 1,000 (0.32%) were called active. These entries were drawn from the full list. Results with a measured potency or affinity are listed apart. A number with no mark means an inactive call. How the calls were made is not given here.

Assay: Inhibition of PhoP regulon, Salmonella typhi GFP reporter cells, confirmation, 4 h (AID 1850);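 further: 0% = induced wells with vehicle and 100% = uninduced wells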
Details: Salmonella Typhi PhoP-promoter GFP reporter, fluorescence, at 50 µM, stronger effect = higher value

Q: Which inhibition does the source give for `O=C(O)COCC(=O)NC1CCN(Cc2ccccc2)CC1` here?
A: -0.41%

Q: Which inhibition does the source give for `CC(CN1CCCCC1)OC(=O)c1ccccc1F` (stereo not drawn) here?
A: -3.63%

Q: With `Cc1nn(C(C)C(=O)NC2CCC(C)CC2)c(=O)c2nn(-c3ccccc3)c(C)c12` (stereo not drawn) as the compound, how does the inhibition read?
A: -5.27%

Q: With `Cc1ccc(Cl)cc1NC(=O)C1CC(=O)Nc2ncnn21` (stereo not drawn) as the compound, how does the inhibition read?
A: -13%

Q: Which inhibition does the source give for `O=C1NCCCC1C(=O)N/N=C/c1ccccc1O` (stereo not drawn) here?
A: -6.72%

Q: Which inhibition does the source give for `O=C(N/N=C/c1ccccc1O)NC12CC3CC(CC(C3)C1)C2` here?
A: 6.48%

Q: With `O=C(C[n+]1ccccc1)N/N=C/c1cc(Br)cc(Br)c1O` as the compound, how does the inhibition read?
A: 1.91%

Q: For `O=C(N/N=C/c1coc2ccc(Cl)cc2c1=O)c1ccncc1`, which inhibition is on record?
A: -3.86%

Q: Which inhibition does the source give for `Nc1nonc1C(=O)N/N=C/c1ccc(Br)o1` here?
A: -7.75%

Q: With `O=C(N/N=C/c1ccc(Cl)cc1Cl)c1ccncc1` as the compound, how does the inhibition read?
A: -12.1%

Q: For `CNC(=S)N/N=C/c1cc(Br)cc(Br)c1O`, which inhibition is on record?
A: 6.75%

Q: Which inhibition does the source give for `Nc1nonc1C(=O)N/N=C/c1cc2c(cc1Br)OCO2` here?
A: -18.8%

Q: With `CCOC(=O)C1CCCCN1Cc1cccc(OC)c1OC` (stereo not drawn) as the compound, how does the inhibition read?
A: -6.91%

Q: For `CCC(=O)NC(=S)Nc1ccc(NC(=O)c2ccco2)c(OC)c1`, which inhibition is on record?
A: -4.57%

Q: For `Cc1cc(=O)c(C(=O)O)nn1-c1cccc(C(F)(F)F)c1`, which inhibition is on record?
A: 3.22%

Q: For `Cc1[nH]n(-c2ccccc2)c(=O)c1/C=N/NC(=O)c1ccc(O)cc1O`, which inhibition is on record?
A: 4.8%

Q: Which inhibition does the source give for `Cc1ccc(C)c(CN2CCC(CNC(=O)CCc3nnc4ccc(N5CCCCC5)nn34)CC2)c1` here?
A: -0.65%

Q: For `O=C(CSc1nnc(CNC(=O)c2cccs2)o1)Nc1cccc(Cl)c1`, which inhibition is on record?
A: -8.62%

Q: With `O=C(CC1SC(N2CCCC2)=NC1=O)Nc1ccc(C(=O)N2CCN(c3cccc(Cl)c3)CC2)cc1` (stereo not drawn) as the compound, how does the inhibition read?
A: -3.88%

Q: With `Cc1ccc(S(=O)(=O)N[C@@H](CO)C(=O)N[C@@H](Cc2ccc(O)cc2)C(=O)O)cc1` as the compound, how does the inhibition read?
A: 3.35%

Q: With `Cc1ccc2c(c1)NC(=O)C(CC(=O)NCCCN1CCCCC1)O2` (stereo not drawn) as the compound, how does the inhibition read?
A: -5.47%

Q: Which inhibition does the source give for `COc1cc(Cl)c(C)cc1NC(=O)CCCN1C(=O)CCC1=O` here?
A: -6.87%

Q: With `CN1CCN(C(=O)c2ccc(CS(=O)Cc3ccc(Cl)cc3)o2)CC1` (stereo not drawn) as the compound, how does the inhibition read?
A: -3.59%

Q: For `COc1cccc(CNS(=O)(=O)c2ccc(S(=O)(=O)NC3CC3)cc2)c1`, which inhibition is on record?
A: 0.68%

Q: Which inhibition does the source give for `CCCc1cc(=O)oc2c3c(cc(OCC(=O)N4CCC[C@H]4C(=O)O)c12)OC(C)(C)CC3` here?
A: -1.72%

Q: For `COc1ccc(CNC(=O)CSc2nnnn2-c2ccc(O)cc2)cc1`, which inhibition is on record?
A: 4.45%

Q: For `Cc1ccc(CN2CCC(CNS(=O)(=O)c3ccc(-c4ccc(=O)[nH]n4)s3)CC2)cc1`, which inhibition is on record?
A: -17.1%

Q: Which inhibition does the source give for `Cc1ccc(Nc2nc(N)nc(CSC(=S)N3CCN(c4ccccc4)CC3)n2)cc1` here?
A: 5.34%

Q: For `COc1ccccc1NC(=O)Nc1ccc(CC#N)cc1`, which inhibition is on record?
A: -23.3%

Q: With `O=c1oc2ccccc2n1Cc1ccccc1F` as the compound, how does the inhibition read?
A: 0.75%

Q: With `O=c1[nH]cc(NCCc2ccccc2)c(=O)[nH]1` as the compound, how does the inhibition read?
A: 2.68%

Q: Which inhibition does the source give for `CC(=O)Nc1ccc(C(=O)N/N=C/c2cc(Br)cc(Br)c2O)cc1` here?
A: -13.1%

Q: Which inhibition does the source give for `O=C(N/N=C/c1cccnc1)c1cccc(Cl)c1` here?
A: 41%

Q: For `O=C(N/N=C/c1cc([N+](=O)[O-])ccc1O)c1ccncc1`, which inhibition is on record?
A: 12.7%

Q: For `O=C(N/N=C/c1cc(Cl)ccc1O)c1ccc(Br)cc1`, which inhibition is on record?
A: -15.2%

Q: For `COc1c(Br)cc(Br)cc1/C=N/NC(=O)c1ccncc1`, which inhibition is on record?
A: -12.1%

Q: For `O=C(CNC(=O)c1ccncc1)N/N=C/c1cc(Br)ccc1O`, which inhibition is on record?
A: 14.9%

Q: With `O=C(CP(=O)(c1ccccc1)c1ccccc1)N/N=C/c1cc(Br)cc(Br)c1O` as the compound, how does the inhibition read?
A: -0.96%

Q: With `O=C(N/N=C/c1cc(Br)cc(Br)c1O)c1cccc(S(=O)(=O)N2CCOCC2)c1` as the compound, how does the inhibition read?
A: 17.9%

Q: For `COc1ccccc1C(=O)Nc1nnc(SCC(=O)Nc2ccc3c(c2)oc2ccccc23)s1`, which inhibition is on record?
A: -0.02%

Q: Which inhibition does the source give for `COc1cc(/C=C2/NC(=O)NC2=O)ccc1OCC(=O)Nc1ccc(F)cc1` here?
A: 1.58%

Q: For `C=CCn1c(CSc2ccc(C)cc2)n[nH]c1=S`, which inhibition is on record?
A: 2.92%

Q: For `Cn1ncc(Cl)c1C(=O)N1CCN(c2ncccn2)CC1`, which inhibition is on record?
A: 10.1%

Q: With `Cc1cccc(NC(=O)COC(=O)CCCC2=NS(=O)(=O)c3ccccc3N2)c1` as the compound, how does the inhibition read?
A: -3.69%

Q: With `C=C(C)CC1N(c2cccc(OC)c2)C(=O)C2C(C(=O)O)C3C=CC21O3` (stereo not drawn) as the compound, how does the inhibition read?
A: -1.1%

Q: For `CCCCn1c(=O)[nH]c(=O)c2c1nc(-c1cc(Br)ccc1OC)n2C`, which inhibition is on record?
A: 1.08%

Q: With `O=C(CSC(=S)N1CCCC1)Nc1ncc(Cl)cc1Cl` as the compound, how does the inhibition read?
A: -5.14%

Q: Which inhibition does the source give for `CC(O)(CS(=O)(=O)Cc1ccccc1)C(=O)Nc1ccc(C(F)(F)F)cc1` (stereo not drawn) here?
A: 9.99%
